These results are taken from PubChem BioAssay (EPA / NIEHS).

SMILES strings stand for the structures. Where “and” joins values, the source holds several entries; their conditions need not be identical. Equal values may be shown once. Results filed as inconclusive are left out. Calls of active or inactive are those of the source. How the source made its calls: active means hit-call score of the fitted dose curve at least 0.9, where 1 is the maximum; inconclusive means response in the unintended direction; inactive means score below 0.9.

Experiment [1] can be described thus: TOX21_p53_BLA_p2_viability: Viability Assessment in the Tox21 HCT-116 p53 Agonism Beta-lactamase Assay, Phase 2 (AID 2283591).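 Further: compound exposure lasted 16 h at 37 °C; actives lower the ATP signal meaning cytotoxicity.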 The essentials:
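HCT-116 p53-bla cells (4000/well) rested 5 h at 37C, then received compounds in DMSO (217-fold dilution) for 16 h at 37C, 5% CO2. After the CCF4 read, CellTiter-Glo was added; ATP luminescence was read after 30 min at room temperature.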

Experiment [2] concerns the target Cellular tumor antigen p53 (Homo sapiens) (UniProt P04637). Nature of the experiment: TOX21_p53_BLA_p2_ratio: Tox21 HCT-116 p53 Agonism Beta-lactamase Assay, Ratio, Phase 2 (AID 2283592). The procedure, abridged: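 Read-out is the blue/green (460/530 nm, 405 nm excitation) ratio after 2 h CCF4-AM loading, fitted as gain versus DMSO. Compounds, pinned at 217-fold dilution from DMSO stocks, stayed 16 h on HCT-116 beta-lactamase reporter cells seeded 5 h earlier.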

Experiment [3] is described as follows: TOX21_p53_BLA_p3_viability: Viability Assessment in the Tox21 HCT-116 p53 Agonism Beta-lactamase Assay, Phase 3 (AID 2283593).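 Further: cells exposed to compound for 16 h before reading.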 The procedure, abridged: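 HCT-116 cells (4000/well) rested 5 h at 37C, then got DMSO compounds by pin tool (217-fold dilution) for 16 h at 37C, 5% CO2. After the bla read, CellTiter-Glo was added and luminescence read at 30 min, room temperature.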

Experiment [4] deals with Cellular tumor antigen p53 (Homo sapiens) (UniProt P04637). Nature of the experiment: TOX21_p53_BLA_p3_ratio: Tox21 HCT-116 p53 Agonism Beta-lactamase Assay, Ratio, Phase 3 (AID 2283596). The procedure, abridged:
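Cells were seeded at 4000/well, rested 5 h at 37C, then dosed with DMSO compound solutions (217-fold dilution) for 16 h. CCF4-AM substrate was loaded for 2 h at room temperature, and the 460/530 nm emission ratio was fitted for gain of signal versus DMSO.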

The nature of experiment [5]: TOX21_p53_BLA_p4_viability: Viability Assessment in the Tox21 HCT-116 p53 Agonism Beta-lactamase Assay, Phase 4 (AID 2283597).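 Further: hits lower the luminescence signal meaning cytotoxicity.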 The essentials:
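Cytotoxicity as reduced cellular ATP (CellTiter-Glo luminescence, 30 min room temperature), measured in the same wells following the CCF4 FRET p53 reading. Human HCT-116 cells received compounds in DMSO (217-fold dilution) for 16 h.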

Experiment [6] addresses Cellular tumor antigen p53 (Homo sapiens) (UniProt P04637). Nature of the experiment: TOX21_p53_BLA_p5_ratio: Tox21 HCT-116 p53 Agonism Beta-lactamase Assay, Ratio, Phase 5 (AID 2283599). The essentials:
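HCT-116 cells carrying a p53-inducible beta-lactamase reporter were seeded at 4000 cells/well and dosed after 5 h with compound in DMSO (217-fold dilution). After 16 h at 37C, CCF4-AM substrate was added for 2 h, and the 460/530 nm emission ratio was scored as gain-of-signal versus DMSO.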

Experiment [7] in a line: TOX21_p53_BLA_p5_viability: Viability Assessment in the Tox21 HCT-116 p53 Agonism Beta-lactamase Assay, Phase 5 (AID 2283600). The procedure, abridged: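 Viability came from CellTiter-Glo ATP luminescence, read after 30 min at room temperature. Before this, HCT-116 p53-bla cells (4000/well) had 16 hours of compound exposure at 37C, with DMSO stocks diluted 217-fold on transfer.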

Experiment [8] has as its target Cellular tumor antigen p53 (Homo sapiens) (UniProt P04637). Nature of the experiment: TOX21_p53_BLA_p4_ratio: Tox21 HCT-116 p53 Agonism Beta-lactamase Assay, Ratio, Phase 4 (AID 2283601). The essentials: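 HCT116 cells carrying an inducible beta-lactamase reporter were plated at 4000 cells/well, rested 5 h, then exposed to compounds in DMSO (217-fold dilution) for 16 h at 37C. CCF4-AM substrate was loaded 2 h at room temperature; 460/530 nm emission ratio scored gain-of-signal versus DMSO.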

Cellular tumor antigen p53 (Homo sapiens), sequence (P04637 whole entry, looked up): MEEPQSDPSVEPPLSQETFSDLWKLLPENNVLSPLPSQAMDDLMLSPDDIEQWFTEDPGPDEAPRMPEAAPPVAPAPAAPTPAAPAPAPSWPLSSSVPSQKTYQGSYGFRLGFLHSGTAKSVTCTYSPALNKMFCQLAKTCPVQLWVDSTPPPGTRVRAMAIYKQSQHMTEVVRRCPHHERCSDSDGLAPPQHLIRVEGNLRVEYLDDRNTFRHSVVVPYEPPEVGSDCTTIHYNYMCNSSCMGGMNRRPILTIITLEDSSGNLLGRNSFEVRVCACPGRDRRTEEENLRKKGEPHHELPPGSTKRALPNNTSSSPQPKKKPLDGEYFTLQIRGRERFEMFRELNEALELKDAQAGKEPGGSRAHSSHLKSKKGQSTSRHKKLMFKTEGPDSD

With `CCCCCCCCCCCCCC[n+]1ccc(C)cc1`, the compound was called inactive in experiment [1], in experiment [3], in experiment [5], in experiment [6], in experiment [7] and in experiment [8]. Also, the figures for the concentration at half-maximal activity (AC50) in experiment [2] and in experiment [4] were 20.1 µM (active) and 27.5 µM (active), respectively.

In the case of `CCCOc1ccc(C(=O)OCCN(CC)CC)cc1N`, the compound was classed as inactive in experiment [1], in experiment [2], in experiment [3], in experiment [4], in experiment [5] and in experiment [6]. For the same compound, the compound was called inactive in experiment [7] and in experiment [8].

As for `CCC(C)[C@H]1O[C@]2(C=C[C@@H]1C)C[C@@H]1C[C@@H](C/C=C(\C)[C@@H](O[C@H]3C[C@H](OC)[C@@H](O[C@H]4C[C@H](OC)[C@H](NC(C)=O)[C@H](C)O4)[C@H](C)O3)[C@@H](C)/C=C/C=C3\CO[C@@H]4[C@H](O)C(C)=C[C@@H](C(=O)O1)[C@]34O)O2` (stereo not given in full), the concentration at half-maximal activity (AC50) in experiment [1] is 13 µM (active); in experiment [2] it was 15 µM (active); in experiment [3] it was 23 µM (active); in experiment [4], 34.5 µM (active); in experiment [5] it was 9.38 µM (active); in experiment [6] it was 22.3 µM (active). Also, the AC50 in experiment [7] is 15.8 µM (active); in experiment [8], 12 µM (active).

For the compound `CNC[C@H](O)c1ccc(O)c(O)c1`, the compound was classed as inactive in experiment [1], in experiment [2], in experiment [3], in experiment [4], in experiment [5] and in experiment [6]. For the same compound, the compound was classed as inactive in experiment [7] and in experiment [8].

For `Cc1cc(O)c(C(C)C)cc1Cl`, the outcome in experiment [1], in experiment [2], in experiment [3], in experiment [4], in experiment [5] and in experiment [6] was inactive. Besides, the compound was called inactive in experiment [7] and in experiment [8].

As to `Oc1ccc(Cl)cc1Sc1cc(Cl)ccc1O`, the AC50 was 31.3 µM (active) and 23 µM (active) in experiment [1]; 31.8 µM (active) and 8.26 µM (active) in experiment [2]; 46 µM (active) and 23 µM (active) in experiment [3]; 46 µM (active) and 21.2 µM (active) in experiment [4]; 53.9 µM (active) and 15.2 µM (active) in experiment [5]; 72.3 µM (active) and 32.1 µM (active) in experiment [6]. Further, the AC50 was 70.2 µM (active) and 23 µM (active) in experiment [7]; 65 µM (active) and 28.6 µM (active) in experiment [8].

Regarding `CC1CC(OC(=O)C(O)c2ccccc2)CC(C)(C)C1` (stereo not given), the outcome in experiment [1], in experiment [2], in experiment [3], in experiment [4], in experiment [5] and in experiment [6] was inactive. Moreover, the compound was called inactive in experiment [7] and in experiment [8].

Regarding `CC[C@H]1CN2CCc3cc(OC)c(OC)cc3[C@@H]2C[C@@H]1C[C@H]1NCCc2cc(OC)c(OC)cc21`, the result in experiment [1], in experiment [2], in experiment [3], in experiment [4], in experiment [5] and in experiment [6] was inactive. Also, the outcome in experiment [7] and in experiment [8] was inactive.

`OCCN1CCN(CC/C=C2/c3ccccc3Sc3ccc(C(F)(F)F)cc32)CC1`: the call in experiment [1], in experiment [2], in experiment [3], in experiment [4], in experiment [6] and in experiment [7] was inactive. The outcome in experiment [8] was inactive. For the same compound, in experiment [5], the half-maximal activity concentration (AC50) is 36.3 µM (active).

In the case of `CC1=C(/C=C/C(C)=C/C=C/C(C)=C/C=O)C(C)(C)CCC1`, the AC50 in experiment [1] is 28.7 µM (active); in experiment [3], 36.6 µM (active); in experiment [4], 66.6 µM (active); in experiment [5], 67 µM (active); in experiment [6] it was 49.1 µM (active); in experiment [7], 34.9 µM (active). The AC50 in experiment [8] was 85.6 µM (active). The outcome in experiment [2] was inactive.

Take `CC[C@@H]([C@H](C)O)n1ncn(-c2ccc(N3CCN(c4ccc(OC[C@@H]5CO[C@@](Cn6cncn6)(c6ccc(F)cc6F)C5)cc4)CC3)cc2)c1=O`: the outcome in experiment [1], in experiment [2], in experiment [3], in experiment [4], in experiment [6] and in experiment [7] was inactive. For the same compound, the result in experiment [8] was inactive. The AC50 in experiment [5] is 18.1 µM (active).

Regarding `CCCCCCCC/C=C\CCCCCCCC(=O)N(CCO)CCO`, the compound was classed as inactive in experiment [1], in experiment [2], in experiment [3], in experiment [4], in experiment [5] and in experiment [6]. In addition, the call in experiment [7] and in experiment [8] was inactive.

Turning to `CCCCC(CC)CN=C(N)NC(N)=NCCCCCCN=C(N)NC(N)=NCC(CC)CCCC` (stereo not given), the half-maximal activity concentration (AC50) in experiment [1] was 32 µM (active); in experiment [2], 24.1 µM (active); in experiment [3], 36.8 µM (active); in experiment [4], 33.9 µM (active); in experiment [5], 29.4 µM (active); in experiment [6], 37.3 µM (active). For the same compound, the AC50 is 31.6 µM (active) in experiment [7] and 27.9 µM (active) in experiment [8].

With `CC[C@H]1OC(=O)C[C@@H](O)[C@H](C)[C@@H](O[C@@H]2O[C@H](C)[C@@H](O[C@H]3C[C@@](C)(O)[C@@H](O)[C@H](C)O3)[C@H](N(C)C)[C@H]2O)[C@@H](CC=O)C[C@@H](C)C(=O)/C=C/C(C)=C/[C@@H]1CO[C@@H]1O[C@H](C)[C@@H](O)[C@@H](OC)[C@H]1OC`, the compound was classed as inactive in experiment [1], in experiment [2], in experiment [3], in experiment [4], in experiment [5] and in experiment [6]. In addition, the call in experiment [7] and in experiment [8] was inactive.

Consider `CCCCC(CC)CN1CN(CC(CC)CCCC)CC(C)(N)C1` (stereo not given), for which the compound was called inactive in experiment [1], in experiment [2], in experiment [3], in experiment [4], in experiment [5] and in experiment [6]. Moreover, the outcome in experiment [7] and in experiment [8] was inactive.

For `COc1cc2c(cc1OC)C(=O)C(CC1CCN(Cc3ccccc3)CC1)C2` (stereo not given), the outcome in experiment [1], in experiment [2], in experiment [3], in experiment [4], in experiment [5] and in experiment [6] was inactive. Further, the call in experiment [7] and in experiment [8] was inactive.

Turning to `CCC(C)Nc1ccc(NC(C)CC)cc1` (stereo not given), the AC50 is 15.1 µM (active) in experiment [1]; 22.4 µM (active) in experiment [3]; 46.8 µM (active) in experiment [4]; 19.2 µM (active) in experiment [5]; 30.1 µM (active) in experiment [7]. In addition, the result in experiment [2], in experiment [6] and in experiment [8] was inactive.

For `C/C=C1\NC(=O)[C@H]2CSSCC/C=C/[C@H](CC(=O)N[C@H](C(C)C)C(=O)N2)OC(=O)C(C(C)C)NC1=O` (stereo not given in full), the half-maximal activity concentration (AC50) in experiment [1] is 1.46 µM (active); in experiment [2], 0.00463 µM (active); in experiment [3], 1.87 µM (active); in experiment [4], 4.57 µM (active); in experiment [5], 0.735 µM (active); in experiment [6], 11.4 µM (active). Also, the AC50 in experiment [7] was 2.56 µM (active); in experiment [8] it was 7.21 µM (active).

For the compound `C[C@@H]1CN(CCCn2c3ccccc3c3ccccc32)C[C@H](C)N1`, the outcome in experiment [1], in experiment [2], in experiment [3], in experiment [4], in experiment [6] and in experiment [7] was inactive. Besides, the outcome in experiment [8] was inactive. Besides, the concentration at half-maximal activity (AC50) in experiment [5] was 28.9 µM (active).

In the case of `CCCN(CCc1cccs1)[C@H]1CCc2c(O)cccc2C1`, the outcome in experiment [1], in experiment [2], in experiment [3], in experiment [4], in experiment [5] and in experiment [6] was inactive. Further, the result in experiment [7] and in experiment [8] was inactive.

In general, AC50 refers to the concentration giving half of the maximal activity seen.
